Bioassay records as filed in PubChem BioAssay.
CCHF vOTU inh: CCHFV vOTU protease inhibition; Pep-AMC fluorescence; inhibition, % at 11.5 µM; actives 0.55% (n = 370,000); AID 651958
GDH-TPI counter-1: inhibits GDH-TPI coupling enzymes, artifact for Mtb FBA screen. GDH-TPI coupled enzyme counterscreen, NADH absorbance. inhibition, % at 4.8 µM. actives 1.2% (n = 360,000). AID 588335
Vc quorum ag: inducers of Vibrio cholerae quorum light production without autoinducers | V. cholerae BH1578 lux reporter, luminescence, 6 h | activation, % at 18.7 µM | actives 0.16% (n = 350,000); in the data active means activation mostly above about 9.7%, no sharp cut-off
Mtb FBA inh: inhibitors of M. tuberculosis fructose-bisphosphate aldolase; actives 2.3% (n = 360,000); purified M. tuberculosis FBA, fluorescence read-out; P9WQA3; inhibition, % at 1 µM; in the data active means inhibition above about 27%
Target sequence (P9WQA3 whole entry, looked up): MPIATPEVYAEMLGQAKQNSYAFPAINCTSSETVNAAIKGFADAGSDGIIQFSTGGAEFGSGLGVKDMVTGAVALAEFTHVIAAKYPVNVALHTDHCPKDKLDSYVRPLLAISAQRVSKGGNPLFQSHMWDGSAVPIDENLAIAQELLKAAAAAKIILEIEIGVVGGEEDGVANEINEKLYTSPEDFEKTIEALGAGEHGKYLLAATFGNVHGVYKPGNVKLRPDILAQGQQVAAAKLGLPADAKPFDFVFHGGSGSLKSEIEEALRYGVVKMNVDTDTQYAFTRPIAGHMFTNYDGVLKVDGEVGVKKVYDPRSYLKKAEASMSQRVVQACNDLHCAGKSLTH
Mtb FBA confirm: Mtb FBA inhibition, confirmed; shares compounds with Mtb FBA inh; purified M. tuberculosis FBA, fluorescence read-out; inhibition, % at 1 µM; actives 78% (n = 5,600); AID 651616; in the data active means inhibition above about 27%
GDH-TPI counter-2: counter-screen for M. tuberculosis FBA inhibitors: GDH-TPI coupled enzyme inhibition. actives 81% (n = 5,600). GDH-TPI coupled enzyme counterscreen, fluorescence. shares compounds with Mtb FBA inh. inhibition, % at 1 µM; in the data active means inhibition above about 10%
GDH-TPI dose: counter-screen for M. tuberculosis FBA inhibitors: GDH-TPI dose response; shares compounds with Mtb FBA inh; IC50, µM; actives 79% (n = 170); GDH-TPI coupled enzyme assay, fluorescence, artifact counterscreen; call rule not given here
Numbers stand for hits; i = inactive; nt = not tested or not shown; + = active, no number. This is a sample that favours compounds with a hit; in the whole collection about 3.9% have one here. Unless noted, no stated cut-off is given here; in the data, active means inhibition above about 30%; inactive means the rest.

SMILES | CCHF vOTU inh | GDH-TPI counter-1 | Vc quorum ag | Mtb FBA inh | Mtb FBA confirm | GDH-TPI counter-2 | others
COc1ccc(-c2coc3cc(O)ccc3c2=O)cc1OC | i | i | i | i | nt | nt
COC(=O)C1=C(C)N(C)C(C)=C(C(=O)OC)C1c1ccsc1 | i | i | i | i | nt | nt
CC(C)(C)c1cc(=O)n2c(C#N)c(C#N)nc2[nH]1 | i | i | i | 80 | 47 | 40
Cn1c(=O)c2cc(NC(=O)CCc3ccc4c(c3)OCO4)ccc2n1Cc1ccc(F)cc1 | i | i | i | 85.1 | 47.7 | 21.0
Cn1c2ccccc2c2cc(C(=O)N3CCN(CCO)CC3)sc21 | i | i | i | 29 | 122 | 90
Cc1oc2c(c(C)cc3oc(=O)c(CC(=O)N[C@@H](CC(C)C)C(=O)O)c(C)c32)c1C | i | i | i | 31 | 85 | 64
Cc1c(C)c2ccc(OCC(=O)Nc3ccc(S(N)(=O)=O)cc3)c(C)c2oc1=O | i | i | i | 41 | 78 | 73
CCOc1cc(N2CCOCC2)c(OCC)cc1NC(=O)COC(=O)c1cc(C)cc(C)c1 | i | i | i | i | nt | nt
CCOC(=O)c1ccc(Oc2coc3cc(O)ccc3c2=O)cc1 | i | i | i | 27.9 | 160.8 | 122.8
COc1ccc2[nH]c3c(c2c1)CCN[C@]31C(=O)N(Cc2cn(Cc3ccccc3)nn2)c2ccccc21 | i | nt | nt | nt | nt | nt
O=C(NCCCN1CCOCC1)c1c(O)c2ccccc2[nH]c1=O | i | i | nt | i | nt | nt
O=C1N=C(N2CCCCC2)S/C1=C\c1ccncc1 | i | i | i | i | nt | nt
O=[N+]([O-])c1cccc(C=Nc2cccc3ccccc23)c1O | i | i | i | 39 | 179 | 157
N#Cc1cc(-c2cccc(Cl)c2)c[nH]c1=O | i | i | i | 46 | i | i | GDH-TPI dose=4.1
COc1ccc(CCNC(=O)CSC(=O)c2ccccc2)cc1OC | i | i | i | i | nt | nt
O=C(C1=NN[C@@H]2C(=O)N(c3ccccc3C(F)(F)F)C(=O)[C@H]12)c1ccc2ccccc2n1 | i | i | i | i | nt | nt
Cc1[nH]n2c(=O)c3c(nc2c1-c1cccc2ccccc12)CCC3 | i | i | i | 51 | 132 | 96
COc1ccc(C(=O)NC2CCN(C(=S)NCc3ccco3)CC2)cc1 | i | i | i | i | nt | nt
CS(=O)(=O)c1ccc(-c2cnc3c(NC=O)cc(-c4ccsc4)cn23)cc1 | i | i | i | 29 | 167 | 136
CCOC(=O)C1(CC2CC2)CCN(Cc2cnc(-c3ccccc3C)nc2)CC1 | i | i | i | i | nt | nt
CC1=C(C(=O)OC(C)C)C(c2ccc(N(C)C)cc2)C2=C(CC(C)(C)CC2=O)N1 (stereo not drawn) | i | i | i | i | nt | nt
Cc1cccn2c(=O)c3cc(C(=O)NCCCN4CCCC4=O)n(C)c3nc12 | i | i | i | 108 | i | i
Cc1coc2c1c(C)cc1oc(=O)c(CC(=O)NCC(=O)O)c(C)c12 | i | i | i | 101 | 141 | 94
CCCN1C(=O)c2ccccc2NC1c1ccc(OC)cc1OC (stereo not drawn) | i | i | i | 81 | 45 | 43
Cc1cc(C(=O)CCC(=O)NC(C)c2ccc(S(N)(=O)=O)cc2)c(C)s1 (stereo not drawn) | i | i | i | i | nt | nt
SMILES | CCHF vOTU inh | GDH-TPI counter-1 | Vc quorum ag | Mtb FBA inh | Mtb FBA confirm | GDH-TPI counter-2 | others
N#CCSc1n[nH]c2nc3c(c(=O)n12)C1(CCCCC1)Cc1ccccc1-3 | i | i | i | 28.4 | i | i
Nc1nccnc1C(=O)OCC(=O)NCCc1ccc(S(N)(=O)=O)cc1 | i | i | i | 88 | 100 | 91
CC(C)Cc1nc(N2CCOCC2)c(C#N)c2c1COC(C)(C)C2 | i | i | i | 37 | i | i
Cc1cccc(C)c1NC(=O)CN(C)C(=O)c1ccccc1C(=O)N(C)Cc1ccccc1 | i | i | i | i | nt | nt
O=S1(=O)N=C(N=Nc2c(O)[nH]c3ccccc23)c2ccccc21 | i | i | i | i | nt | nt
CC12CCC(=O)N1C(C(=O)Nc1cccc(F)c1)CS2 (stereo not drawn) | i | i | i | i | nt | nt
COc1ccc(/C=C/C(=O)c2ccc(O)cc2)cc1CN1CCOCC1 | i | i | i | i | nt | nt
COc1ccc(CCNC(=O)c2cc(=O)[nH]c3ccc(Br)cc23)cc1OC | i | i | i | i | nt | nt
O=c1oc(-c2ccccc2)cc2ccccc12 | i | i | i | 44 | 71 | 47
Nc1c(C(=O)NCc2ccco2)c2nc3ccccc3nc2n1CCN1CCCCC1 | i | i | i | 91 | i | i | GDH-TPI dose=1.6
CCNc1nc(Oc2ccc(F)cc2)cc(C(F)(F)F)n1 | i | i | i | i | nt | nt
COc1ccc(Nc2oc(-c3ccccc3F)nc2C#N)cc1 | i | i | i | i | nt | nt
Cc1cc2c(SCc3ccccc3Cl)nc(N)nc2nc1C | i | i | i | 86 | i | i | GDH-TPI dose=1.3
Nc1nnnn1/N=C/c1ccc(O)cc1 | i | i | i | i | nt | nt
Cn1c(/C=C/c2ccccc2)nc2ccccc2c1=O | i | i | i | i | nt | nt
Cc1ccn2cc(CCNC(=O)COc3ccccc3)nc2c1 | i | i | i | 35 | 46 | 30
CCOC(=O)CCc1c(C)n(CC)c2cc(-c3ccccc3OC)nn2c1=O | i | i | i | 66.5 | + | +
COc1ccccc1-c1nnc(Nc2nc3c(OC)cccc3s2)o1 | i | 43 | i | 33 | 40 | 41
COc1ccc2cc(C(c3nnnn3C(C)(C)C)N3CCSCC3)c(=O)[nH]c2c1 (stereo not drawn) | i | i | i | i | nt | nt
O=c1[nH]c(N2CCOCC2)cc2ccccc12 | i | i | i | 45 | 144 | 100
CC(=O)Nc1ccc(S(=O)(=O)C(C#N)c2nc3ccccc3nc2NCCN2CCOCC2)cc1 (stereo not drawn) | i | i | i | 56 | 73 | 62
COCCNC(=O)/C(C#N)=C/c1c(N2CCN(c3cccc(Cl)c3)CC2)nc2c(C)cccn2c1=O | i | i | i | 69 | 165 | 124
CC1(C)CC(=O)C2=C(C1)Nc1ccccc1NC2c1ccc(F)cc1 (stereo not drawn) | i | i | i | i | nt | nt
Cn1c(NCCCO)nc2c(c1=O)C1(CCCCC1)Cc1ccccc1-2 | i | i | i | 65.5 | 121.9 | 84.6
COc1ccc(-c2n[nH]c(=S)n2-c2cc(OC)ccc2OC)cc1 | i | i | i | i | nt | nt
SMILES | CCHF vOTU inh | GDH-TPI counter-1 | Vc quorum ag | Mtb FBA inh | Mtb FBA confirm | GDH-TPI counter-2 | others
CC(Oc1ccc2c3c(c(=O)oc2c1)CCCC3)C(=O)NCc1ccccn1 (stereo not drawn) | i | i | i | 79.5 | 31.4 | 16.1
CCOC(=O)/C(=C\c1c[nH]c2ccccc12)NC(C)=O | i | i | i | i | nt | nt
COCCCNC(=O)C[C@H]1C[C@H](C(=O)N(C(C)C)C(C)C)[C@@]2(C)c3[nH]c4cc(-c5ccco5)ccc4c3CCN2C1=O | i | i | i | 31 | 128 | 104
NC(=O)c1cccc(-c2cc(Nc3ccc(OC(F)(F)F)cc3)ncn2)c1 | i | i | i | i | nt | nt
Cc1ccc(S(=O)(=O)N[C@H](C(=O)Oc2ccc3c(C(F)(F)F)cc(=O)oc3c2)c2ccccc2)cc1 | nt | i | i | i | nt | nt
O=C(Oc1ccc2c3c(c(=O)oc2c1)CCCC3)c1cccs1 | i | i | i | 82 | + | +
